Screens from PubChem BioAssay.
The sample as a whole holds a higher share of hits than the screen did.
BL2 CD40 inh: CD40 pathway inhibition in BL2 cells | BL2 NF-kB luciferase reporter, CD40L-induced, 4 h | inhibition, % at 10 µM | actives 0.94% (n = 83,000);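 active means mean inhibition of at least 50% with a set share of replicates also reaching that level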;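 further: 0% = neutral control wells and 100% = IKK inhibitor VII at 50 µM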
An asterisk follows results filed as active; + = active, no number; ! = not active in a repeat; [ ] = remark or other dose.

SMILES | BL2 CD40 inh
CNC[C@H]1Oc2ccc(NC(=O)NC(C)C)cc2C(=O)N(C)C[C@H]1C | -1
CC(=O)N(C)C[C@H]1Oc2ccc(NS(C)(=O)=O)cc2CC(=O)N(C)C[C@@H]1C | -1
C[n+]1c(-c2ccccc2)cc2c(=Cc3ccccc3)c3ccccc3n21 | 93*
CC(=O)N(C)C[C@@H]1Oc2ccccc2CC(=O)N(C)C[C@H]1C | 4
N#C[C@H]1[C@@H](c2ccc(C#Cc3ccccc3F)cc2)[C@H](CO)N1C(=O)C1CCC1 | -1
Cc1nc(-c2ccc(F)cc2)c(CC(=O)N(C)CC(=O)Nc2ccccc2Br)s1 | 40
CC(=O)N(C[C@@H]1[C@@H](c2ccc(C3=CCCC3)cc2)[C@@H](CO)N1CC1CC1)C(C)C | -6[25 µM]
COc1ccc2c3c([nH]c2c1)[C@H](CO)N(Cc1ccccn1)CC31CN(Cc2cccc(F)c2)C1 | -8[25 µM]
Fc1ccc(-c2nnc(Cc3nnc(-c4ccc(F)cc4)o3)o2)cc1 | 5
C[C@@H]1CN(C)C(=O)c2cccc(NS(C)(=O)=O)c2O[C@@H]1CN(C)C | 0
Cc1ccc(S(=O)(=O)N2CCCC2CNC(=O)c2ccccc2)cc1 (configuration not stated) | -9
CCCNC(=O)N1[C@@H](C#N)[C@@H](c2ccc(-c3cccnc3)cc2)[C@@H]1CO | 6[25 µM]
c1ccc(-c2noc(-c3ccco3)n2)nc1 | -71
COc1cccc2c1C(=O)c1c(O)c3c(c(O)c1C2=O)C[C@@](O)(C(C)=O)C[C@@H]3OC1CC(N)C(O)C(C)O1 (some centres not stated) | 87*[25 µM]
CC(=O)N(C)C[C@H]1Oc2ccc(N)cc2C(=O)N(C)C[C@@H]1C | 7
N#C[C@@H]1[C@@H](c2ccccc2-c2ccc(F)cc2)[C@H](CO)N1C(=O)NC1CCCCC1 | 59*[25 µM]
Fc1ccc(-c2ccc(C3[C@@H]4CN(Cc5cccc(F)c5)C[C@H]3N4)cc2)cc1 (some centres not stated) | -4[25 µM]
Cn1nc(C(=O)NNC(=O)c2ccc(Cl)cc2)ccc1=O | 0
COc1ccc(OC)c2c(=S)c3ccccc3[nH]c12 | +[25 µM]
C[C@H]1COCn2nncc2CC[C@H](Cc2ccccc2)C(=O)N1 | 2
COc1cccc(C#Cc2ccc([C@H]3[C@H](CO)N4C(=O)CN(C(=O)Cc5cccnc5)C[C@@H]34)cc2)c1 | 6[25 µM]
Cc1nc(C)c(NC(=O)N2CCc3ccccc32)cc1NC(=O)N1CCc2ccccc21 | 10
COc1ccc(-c2ccc3c(c2)[C@@H]2[C@@H](CCN2C(=O)C2CC2)[C@H](CO)N3C)cc1 | 40
COCC(=O)N1CCCCN2[C@H](CO)[C@H](c3ccc(C#Cc4cccnc4)cc3)[C@@H]2C1 | 0[25 µM]
O=C(c1ccc(S(=O)(=O)Nc2ccccc2Cl)cc1)N1CCOCC1 | 7
SMILES | BL2 CD40 inh
Cc1cnc(NC(=O)c2cc3c(s2)CCCC3)s1 | 65*
CNC[C@@H]1Oc2c(cccc2N(C)C)C(=O)N(C)C[C@@H]1C | -1
O=C(Nc1ccc2[nH]ccc2c1)c1cccs1 | -56
COc1ccccc1CNC(=O)C[C@@H]1C[C@@H]2c3cc(NC(=O)C4CCC4)ccc3O[C@@H]2[C@@H](CO)O1 | -7[25 µM]
COc1ccccc1N(CC(=O)N(CC(C)C)CC(C)C)S(=O)(=O)c1cccs1 | 14
N#CC1(NC(=O)COC(=O)c2cc([N+](=O)[O-])ccc2N2CCCC2)CCCCC1 | 44*
O=C1c2ccccc2C(=O)C1c1ccc2ccccc2n1 | 52*
O=C(Nc1ccc(F)cc1)N1C[C@@H]2N[C@H](C1)C2c1ccc(-c2ccccc2F)cc1 (some centres not stated) | -4
C[C@H](CO)N1C[C@H](C)[C@H](CN(C)S(=O)(=O)c2cccc(F)c2)OCc2ccccc2-c2c(n(C)c3ccccc23)C1=O | -3
C[C@@H]1CN([C@@H](C)CO)C(=O)c2ccccc2-c2ccccc2CO[C@H]1CN(C)Cc1ccccc1C(F)(F)F | 66*[25 µM]
C[C@H]1CN([C@@H](C)CO)C(=O)c2ccccc2-c2ccccc2CO[C@@H]1CN(C)C(=O)Nc1ccccc1 | -5
Cn1c(-c2ccccc2)c(C(=O)CCl)c2ccccc21 | 71*
O=C(NC1CCCC1)N1CC(=O)N2[C@H](CO)[C@@H](c3ccc(-c4cccc(F)c4)cc3)[C@H]2C1 | 13
O=C(Nc1nc2ccccc2s1)c1cnccn1 | 28
Cc1nc(-c2ccc(F)cc2)c(CC(=O)N(C)CC(=O)Nc2ccc(Br)cc2C)s1 | 92*
CCS(=O)(=O)N(C)C1c2cc(C#N)ccc2OC(C)(C)C1O (configuration not stated) | 1[25 µM]
COc1cccc(NC(=O)N2CC(=O)N3[C@@H](CO)[C@@H](c4ccc(C#CC5CCCC5)cc4)[C@@H]3C2)c1 | 5
O=C(Nc1ccccc1)N1C[C@H]2[C@@H](c3ccccc31)[C@H](CO)N2Cc1ccccc1 | -15[25 µM]
Cc1ccc(S(=O)(=O)CCC(=O)NCCC2=CCCCC2)cc1 | 48*
O=C(Nc1ccc2c(c1)[C@H]1C[C@@H](CC(=O)N3CCCCC3)O[C@H](CO)[C@H]1O2)NC1CCCCC1 | -9[25 µM]
N#C[C@H]1[C@H](c2ccc(C#Cc3ccc(F)cc3)cc2)[C@H](CO)N1C(=O)C1CCC1 | 28[25 µM]
COc1ccc(C[C@H]2CCn3cc(nn3)COCCCNC2=O)cc1 | -8[25 µM]
CCCCC[C@H](O)/C=C/[C@@H]1[C@@H](C/C=C\CCCC(=O)O)[C@@H](O)C[C@H]1O | -3
Cc1cc(NCCCN2CCOCC2)n2c(nc3ccccc32)c1C#N | -15
CCCC(=O)NC1=C(Cl)C(=O)c2ccccc2C1=O | 107*
SMILES | BL2 CD40 inh
Cc1ccccc1-c1ccc(C2[C@@H]3CN(S(=O)(=O)c4cn(C)cn4)C[C@H]2N3)cc1 (some centres not stated) | 2
CN1C(=O)c2cc(NC(=O)c3cnccn3)ccc2OC[C@@H]2O[C@H](CC(=O)NCC3CC3)CC[C@@H]21 | -1
N#Cc1ccc(-c2ccc(C3[C@@H]4CN(C(=O)C5CC5)C[C@H]3N4)cc2)cc1 (some centres not stated) | 63*!
COc1ccc(N2CCN(C(=O)Cn3c(=O)[nH]c4ccccc4c3=O)CC2)cc1 | 29*
CC(C)CC#Cc1ccc([C@@H]2[C@H](CO)N3C(=O)CN(C(=O)NC4CCCC4)C[C@@H]23)cc1 | 18
COc1ccc(C#Cc2ccc([C@H]3[C@@H](CO)N4CCCCN(C)C[C@@H]34)cc2)cc1 | +[25 µM]
O=C(C[C@@H]1C[C@H]2c3cc(NC(=O)Nc4ccccc4F)ccc3O[C@H]2[C@@H](CO)O1)NCc1ccc2c(c1)OCO2 | -12[25 µM]
COc1ccc(CN(CCC(c2ccccc2)C2CCOC(C)(C)C2)C(C)=O)cc1 (configuration not stated) | -5
CC(C)NC(=O)Nc1cccc2c1O[C@H](CN(C)C(=O)OC(C)(C)C)[C@H](C)CN(C)C2=O | -106
C[C@@H]1CCCCO[C@@H](CN(C)Cc2ccc(Cl)c(Cl)c2)[C@H](C)CN([C@@H](C)CO)C(=O)c2cc(NS(=O)(=O)c3cccs3)ccc2O1 | 39[25 µM]
CS(=O)(=O)N1[C@H](C#N)[C@@H](c2ccc(C#Cc3cccc(F)c3)cc2)[C@H]1CO | -18[25 µM]
CCc1cnc(N2[C@H](C#N)[C@H](c3ccc(C#CCC4CCCC4)cc3)[C@@H]2CO)s1 | 56*[25 µM]
COc1ccc(C[C@H]2CCn3nncc3COC[C@@H](CC(C)C)NC2=O)cc1 | -21[25 µM]
COc1ccc(C[C@H]2CCn3nncc3COC[C@H](CC(C)C)NC2=O)cc1 | -5[25 µM]
CCCNC(=O)[C@@H]1[C@@H](CO)[C@@H]2Cn3c(ccc(C4=CCCC4)c3=O)[C@@H]2N1C(=O)c1cnccn1 | 0[25 µM]
Cc1ccccc1S(=O)(=O)N1[C@H](C#N)[C@@H](c2ccc(C#CC3CCCCC3)cc2)[C@@H]1CO | 0
COCC(=O)N1[C@@H](C#N)[C@@H](c2ccc(C3=CCCCC3)cc2)[C@@H]1CO | -7
Cc1ccc(-n2cnnn2)c2cccnc12 | 2
